Assay outcomes from PubChem BioAssay.
The list is not random: actives were taken first. Their share in the collection is about 10%.
KB-3-1 cytotox: kills parental KB-3-1 adenocarcinoma cells; KB-3-1 viability, CellTiter-Glo ATP luminescence, 72 h; Potency, µM (doses to about 46.1 µM), actives largely listed as cytotoxic; 400,000 tested, 1.4% active; AID 1347075; also: % is scaled to controls: 0 for no effect and ±100 for the full control effect; nearly all actives have a fitted effect of over 60% in size
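Cytotoxicity in the drug-sensitive parental line KB-3-1 was scored as loss of CellTiter-Glo luminescence following 72 h incubation with compound. Values come from curve fitting of normalized concentration-response data.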
KB-V1 cytotox: KB-V1 MDR subline cytotoxicity | KB-V1 MDR cells viability, CellTiter-Glo, 72 h | Potency, µM (titrated, usually from 46.1 µM), actives largely listed as cytotoxic | 400,000 tested, 3.4% active | AID 1347076; also: % is scaled to controls: 0 for no effect and ±100 for the full control effect; nearly all actives have a fitted effect of over 60% in size
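Cells of the MDR subline KB-V1 are plated, dosed with compound at multiple concentrations, and incubated 72 h at 37 degrees C; CellTiter-Glo is then added and luminescence read after 10 min.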
RORgamma inh: inhibitors of mouse ROR gamma transcriptional activity; P51450; Potency, µM (titrated, usually from 53.6 µM), for inactives: at the highest dose activity change, negative = inhibition, usual class: inhibitors; Drosophila S2 Gal4-RORgamma UAS-luciferase reporter, 20 h; AID 2551; 310,000 tested, 5.4% active; also: % is scaled to controls: 0 for no effect and ±100 for the full control effect; nearly all actives have a fitted effect of over 60% in size
Target sequence (P51450 whole entry, looked up, the tested form may be a part): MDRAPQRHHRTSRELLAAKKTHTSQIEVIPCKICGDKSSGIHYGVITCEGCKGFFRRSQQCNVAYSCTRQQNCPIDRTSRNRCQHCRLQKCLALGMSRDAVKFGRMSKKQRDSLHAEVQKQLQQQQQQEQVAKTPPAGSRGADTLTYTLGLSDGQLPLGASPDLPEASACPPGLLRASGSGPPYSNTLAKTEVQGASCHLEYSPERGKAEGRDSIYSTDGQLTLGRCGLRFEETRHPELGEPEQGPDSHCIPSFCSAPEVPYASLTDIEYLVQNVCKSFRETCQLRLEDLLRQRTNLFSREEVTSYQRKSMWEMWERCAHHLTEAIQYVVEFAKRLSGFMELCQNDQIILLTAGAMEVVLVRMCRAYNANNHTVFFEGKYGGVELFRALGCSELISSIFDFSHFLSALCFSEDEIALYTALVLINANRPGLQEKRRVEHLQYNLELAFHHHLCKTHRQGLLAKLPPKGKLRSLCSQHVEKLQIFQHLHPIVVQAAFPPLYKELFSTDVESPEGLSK
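Luciferase reporter read in Schneider cells carrying Gal4-RORγ (mouse) and UAS-Photinus luciferase; cells given compound 1 h before 700 uM copper sulfate induction, then incubated 20 h at ambient temperature.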
SW480 rereplic: inducers of DNA re-replication in SW480 colon cancer cells. SW480 DNA re-replication, Hoechst DNA content imaging, 48 h. Potency, µM (highest dose often 46.1 µM), for the others: top-dose re-replication activation, actives largely listed as activators. 340,000 tested, 1.8% active. AID 624297; also: % of control where 0% means no effect; nearly all actives have a fitted effect of over 55% in size
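Treated cells incubate 48 hr (37 C, 5% CO2), are stained 40 min with Hoechst, and nuclear fluorescence is enumerated; a rise in nuclei with high DNA signal marks re-replication.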
VP16 counter: counter-screen for ROR gamma inhibitors: Gal4-VP16 reporter | Drosophila S2 Gal4-VP16 UAS-luciferase, luminescence, 20 h | Potency, µM (series often up to 53.6 µM), for the others: at the top dose activity, negative = inhibition, actives largely listed as inhibitors | 310,000 tested, 3.5% active | AID 2546;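 also: Gal4-VP16 expression switched on by copper sulfate through the metallothionein promoter; % is scaled to controls: 0 for no effect and ±100 for the full control effect; nearly all actives have a fitted effect of over 50% in size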
MCF10A rerep: DNA re-replication induction in MCF 10a cells | 350,000 tested, 2.9% active | Potency, µM (series often up to 46.1 µM), inactives show top-dose activity, positive = re-replication, actives largely listed as activators | MCF 10A DNA re-replication, Hoechst nuclear intensity, 48 h; also: % of control where 0% means no effect; nearly all actives have a fitted effect of over 50% in size
Active calls of the source: *; i = inactive; ? = inconclusive; · = no result shown; ! = not confirmed by another sample; [ ] = dose if it differs, or a comment. Calls follow the shape of the dose curve; as a rule, active = well fitted curve in the direction sought with a large enough effect; inconclusive = small, poorly fitted or top-dose-only effect, or another doubt; inactive = no such curve, though single readings can be large; an effect the other way counts as inactive or inconclusive. Potency is read from the fitted curve at half-maximal effect.

SMILES	KB-3-1 cytotox	KB-V1 cytotox	RORgamma inh	SW480 rereplic	VP16 counter	MCF10A rerep
CSCc1nnc2n1-c1ccc(Cl)cc1C(c1ccccc1)=NC2	?	16µM*	5%	0%	-2%	18%
O=C(CN1CCOCC1)Nc1ccc(Br)cc1C(=O)c1ccccc1	i	i	36%	-5%	-6%	6%
COc1ccc(-c2c3c(nc4sc5c(Cl)nc(C)nc5c24)CCC3)cc1	7.3µM*	?	-12%	-2%	-5%	?
CCOC(=O)C(C#N)=C(c1ccccc1)c1ccccc1	·	·	3%	0%	7%	?
C[C@]12CCC(=O)C=C1CCc1ccc(O)cc12	·	·	22%	·	-3%	·
CCCCCCCCCOc1ccc2[nH]cc(CCN)c2c1	·	·	3.2µM*	·	?	·
ClCC(Cl)Cl	·	·	-5%	·	-8%	·
COc1ccc(C(=O)C2CCCN(C3CSCCSC3)C2)c(C)c1 (stereo not drawn)	i	i	10µM*	4%	2%	?
CCOC(=O)C1(c2ccccc2)CCN(CCC(C#N)(c2ccccc2)c2ccccc2)CC1	i	?	38%	2.8µM*	-1%	?
O=C1CC(c2ccc(F)cc2)c2c(c3ccccc3oc2=O)O1 (stereo not drawn)	i	i	·	·	·	·
C[C@@]12CC3CC(N)(C1)C[C@@](C)(C3)C2	·	·	4%[16.9 µM]	·	10%[17 µM]	·
CCOCCSc1nc2c(c(-c3cccs3)c1C#N)CC/C2=C/c1cccs1	i	i	-43%	?	?	?
CCOc1ccc(C2CC(c3c(O)n(C)c(=O)n(C)c3=O)=NN2)cc1 (stereo not drawn)	?	?	?	-6%	?	-16%
CC(C)CNC(=O)c1c(N)n(Cc2ccc3c(c2)OCO3)c2nc3ccccc3nc12	?	?	?	2.6µM*	7.1µM*	?
CCCCCOc1c(OC)ccc2cc(C(=O)NCc3ccc4c(c3)OCO4)c(=O)[nH]c12	·	·	10%	·	-12%	·
Fc1ccc2c(c1)nnn2C1CCN(Cc2nnnn2CCc2ccccc2)CC1	i	i	11%	-19%	4%	1%
C=C(Cl)CCl	·	·	6%	·	7%	·
CCC(C(N)=O)N1CCCC1=O (stereo not drawn)	·	·	-10%	-2%	-8%	-3%
CN1CCN(Cc2nc3ccccc3c(=O)[nH]2)CC1	i	i	-11%	0%	1%	-3%
Cc1ccc2cc(C=C(C#N)C#N)c(Cl)nc2c1	?	?	?	?	?	7.3µM*
CC[N+]12CCC(CC1)C(=C(c1ccccc1)c1ccccc1)C2	15µM*	i	7%	4%	-10%	22%
C=C(C)C(=O)OCC1CO1 (stereo not drawn)	·	·	14%	·	-11%	·
CN1C[C@H](CNC(=O)OCc2ccccc2)C[C@@H]2c3cccc4c3c(cn4C)C[C@H]21	i	i	22µM*!	23µM*	-1%	23µM*
CCCCCCCCn1sccc1=O	?	i	0.45µM*	10µM*	0.63µM*	21µM*
COc1ccc(F)cc1C(=O)C1CCCN(Cc2ccc(O)cc2)C1 (stereo not drawn)	i	i	?	2%	-1%	24%
SMILES	KB-3-1 cytotox	KB-V1 cytotox	RORgamma inh	SW480 rereplic	VP16 counter	MCF10A rerep
COC(=O)CCCc1[se]c2ccccc2c1I	·	·	42%	·	-3%	·
C=CCC1([C@@H](C)CCC)C(=O)NC(=O)NC1=O	i	i	·	-105%	·	-18%
CCCCC(=O)N/N=C/c1c(O)n(CC)c(=S)[nH]c1=O	i	i	11µM*	-4%	?	21%
Cc1ccc2c(c1)[C@@H]1CN(C)CC[C@H]1N2	·	·	-1%	-5%	-1%	2%
C#CCOc1cc(C2C3=C(COC3=O)Nc3cc4c(cc32)OCO4)ccc1OC (stereo not drawn)	i	?	-20%	2.1µM*	-1%	?
CC[N+](=O)[O-]	·	·	-3%	·	5%	·
COC(=O)NC/C=C\c1nc(CC/C=C\C(=O)O[C@H]2C[C@H]3CC(=O)O[C@@H](/C=C\CC(C)C)C[C@@H]4CC[C@H](C)[C@H](C[C@@H](OC)C[C@H](C2)O3)O4)co1	·	·	0.0056µM*	·	?	·
CC(=O)O[C@H]1C(=O)[C@@]2(C)C([C@H](OC(=O)c3ccccc3)[C@]3(O)C[C@H](OC(=O)[C@H](O)[C@@H](NC(=O)Cc4ccccc4)c4ccccc4)C(C)=C1C3(C)C)[C@]1(OC(C)=O)CO[C@@H]1C[C@@H]2O (stereo partly drawn)	0.0073µM*	?	?	4.6µM*	13µM*	?
CC1(C)OC(c2ccccc2)=C/C(=C/C=C2C(=O)NC(=O)NC2=O)O1	?	i	-18%	18µM*	-20%	18µM*
CCCCC/C=C\C/C=C\C/C=C\C/C=C\CCCC(=O)NCCO	·	·	38%	·	-1%	·
COc1ccc(CCNC(=O)COC(=O)Cc2ccccc2)cc1	i	i	21%	-28%	-7%	2%
c1ccc2c(c1)OCC(C1=NCCN1)O2 (stereo not drawn)	?	i	16µM*!	?	-1%	18µM*!
CC(=O)OC1CC[C@]2(C)C(CCC3C2CC[C@]2(C)C(C4=CC(=O)OC4)C(OC(C)=O)CC32O)C1 (stereo partly drawn)	·	·	?	·	-2%	·
CCN(CC)c1ccc(N=Cc2c(O)n(CCc3ccc(OC)c(OC)c3)c(=O)[nH]c2=O)cc1	?	16µM*	17%	?	-4%	?
O=C(N/N=C/c1c(O)n(C2CC2)c(=S)[nH]c1=O)c1ccccc1O	i	?	5.6µM*	-1%	7.1µM*	2%
CN(C)c1ccc(C(=O)c2ccc(N(C)C)cc2)cc1	?	?	16%	5.2µM*	-10%	6.5µM*
CCOc1cc2c(cc1OCC)-n1cccc1C(c1ccc(C(C)C)cc1)NC2 (stereo not drawn)	?	?	?	?	?	18µM*
CC(C)CCC(=O)OC1CCC2C3CCC4=CC(=O)CC[C@]4(C)C3CC[C@]12C (stereo partly drawn)	·	·	·	1%	·	?
O=C(c1cccc(C(F)(F)F)c1)C1CCCN(Cc2ncc[nH]2)C1 (stereo not drawn)	i	i	18%	17%	16µM*	?
CN1CSC(=S)N(C)C1	?	?	10µM*	?	11µM*	0%
